Screening results deposited in PubChem BioAssay by Broad Institute.
miR122 inh: miR-122 suppressors via Renilla sensor increase, primary screen, cell-based, Huh7 psiCHECK-miR122, Renilla luciferase, single point; 48 h; activation, % at 12.5 µM; 340,000 compounds, 0.14% hits; AID 623901, 2012;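 active = mean activation of 30% or more, with every replicate also reaching 30%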;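 note: higher luciferase signal means stronger suppression of miR-122 activity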
Hits are given with their value. Shown is part of a subset that was picked to be rich in hits.

Results for C[C@@H]1CN([C@@H](C)CO)C(=O)c2cc(C#Cc3ccccn3)cnc2O[C@H]1CN(C)Cc1cncnc1 ?
miR122 inh: inactive

What do the screens show for `COc1ccc(C(C)(C)C)cc1NS(=O)(=O)c1cccc2cccnc12`?
miR122 inh: inactive

What do the screens show for `CNC[C@@H]1Oc2cc(-c3ccc(OC)cc3)ccc2S(=O)(=O)N([C@H](C)CO)C[C@H]1C`?
miR122 inh: inactive

What do the screens show for `CCCNC(=O)N(C)C[C@@H]1Oc2cc(C#Cc3cccc(F)c3)ccc2S(=O)(=O)N([C@@H](C)CO)C[C@@H]1C`?
miR122 inh: inactive

Results for CC(C)C(=O)Nc1ccc2c(c1)C(=O)N(C)[C@H]1CC[C@@H](CC(=O)NCC3CC3)O[C@@H]1CO2 ?
miR122 inh: inactive

How did COc1cccc(CNC(=O)C[C@@H]2CC[C@H]3[C@H](COc4ccc(NS(=O)(=O)c5ccccc5F)cc4C(=O)N3C)O2)c1 do in these assays?
miR122 inh: 37

Results for O=C(Nc1ccc(F)cc1)N1C[C@H]2[C@@H](c3ccccc31)[C@H](CO)N2C(=O)c1ccncc1 ?
miR122 inh: 50

What do the screens show for `C[C@H]1CN([C@@H](C)CO)C(=O)c2cc(/C=C/c3ccccc3)cnc2O[C@@H]1CN(C)C(=O)Nc1ccccc1F`?
miR122 inh: inactive

How did C[C@H]1CN([C@@H](C)CO)S(=O)(=O)c2ccc(C#Cc3ccc(F)cc3)cc2O[C@@H]1CN(C)S(=O)(=O)c1cn(C)cn1 do in these assays?
miR122 inh: inactive

What do the screens show for `COc1ccc(C(=O)Nc2ccc3c(c2)OC[C@H](C)N(C)C[C@H](C)[C@H](OC)CN(C)C3=O)cc1`?
miR122 inh: inactive

What do the screens show for `COCC#Cc1cnc2c(c1)C(=O)N([C@@H](C)CO)C[C@H](C)[C@H](CN(C)C(=O)Cc1ccccc1)O2`?
miR122 inh: inactive

Results for C[C@@H]1CN([C@@H](C)CO)S(=O)(=O)c2ccc(-c3cncnc3)cc2O[C@H]1CN(C)Cc1cncnc1 ?
miR122 inh: inactive

Results for C[C@@H]1CN([C@@H](C)CO)C(=O)c2cccc(NC(=O)c3ccc(-c4nccs4)cc3)c2O[C@H]1CN(C)Cc1ccc2c(c1)OCO2 ?
miR122 inh: 37.6

Results for COc1cccc(C#Cc2ccc3c(c2)O[C@@H](CN(C)C(=O)CN2CCOCC2)[C@H](C)CN([C@H](C)CO)S3(=O)=O)c1 ?
miR122 inh: inactive

How did Cc1ccccc1-c1cnc2c(c1)C(=O)N([C@H](C)CO)C[C@H](C)[C@H](CN(C)C(=O)c1ccccc1)O2 do in these assays?
miR122 inh: inactive

Results for CCC(=O)Nc1ccc(C(=O)Nc2cccc(C)n2)cc1 ?
miR122 inh: inactive

Results for O=C(NC[C@H]1N[C@H](CO)[C@H]1c1ccccc1)c1ccccc1F ?
miR122 inh: inactive

Results for CCCNC(=O)N1C[C@H]2[C@@H](c3ccccc31)[C@@H](CO)N2Cc1ccc(F)cc1 ?
miR122 inh: inactive

How did C[C@H](CO)N1C[C@H](C)[C@H](CN(C)C(=O)CC2CC2)Oc2cc(C3=CCCCC3)ccc2S1(=O)=O do in these assays?
miR122 inh: inactive

What do the screens show for `C[C@H]1CN([C@@H](C)CO)S(=O)(=O)c2ccc(C#Cc3ccccc3)cc2O[C@H]1CN(C)S(=O)(=O)c1ccccc1F`?
miR122 inh: inactive

Results for C[C@@H]1CN([C@H](C)CO)C(=O)c2cccc(NC(=O)c3ccc(-c4nccs4)cc3)c2O[C@@H]1CN(C)Cc1ccc(C(=O)Nc2ccccc2N)cc1 ?
miR122 inh: inactive

Results for COc1ccc(S(=O)(=O)Nc2ccc3c(c2)C(=O)N([C@H](C)CO)C[C@@H](C)[C@@H](CN(C)S(=O)(=O)c2ccc(C)cc2)O3)cc1 ?
miR122 inh: inactive

How did C[C@H](CO)N1C[C@H](C)[C@@H](CN(C)Cc2cccnc2)Oc2ncc(C#Cc3ccccn3)cc2C1=O do in these assays?
miR122 inh: inactive

What do the screens show for `CCOC(=O)CSc1nnnn1-c1cccc2ccccc12`?
miR122 inh: 38

Results for CC(C)NC(=O)N(C)C[C@@H]1Oc2cc(-c3ccccc3)ccc2S(=O)(=O)N([C@H](C)CO)C[C@@H]1C ?
miR122 inh: inactive

Results for COc1ccc(NC(=O)N(C)C[C@H]2Oc3ccc(NC(=O)Nc4ccc(C(F)(F)F)cc4)cc3CC(=O)N([C@@H](C)CO)C[C@H]2C)cc1 ?
miR122 inh: inactive

What do the screens show for `CCC(=O)N1[C@H](CN(CC)C(=O)c2cccc(F)c2)[C@H](c2ccccc2)[C@@H]1CO`?
miR122 inh: inactive

What do the screens show for `COc1ccc(NC(=O)CN(C)C(=O)/C=C/c2ccc(OCc3ccccc3)cc2)cc1`?
miR122 inh: 43

What do the screens show for `CCC(=O)N(C)C[C@@H]1Oc2ncc(-c3cccc(OC)c3)cc2C(=O)N([C@H](C)CO)C[C@@H]1C`?
miR122 inh: inactive

Results for CC(=O)N1[C@H](CN(C(=O)c2ccc(F)cc2)C(C)C)[C@H](c2ccccc2)[C@@H]1CO ?
miR122 inh: 67

Results for C[C@@H]1CN([C@@H](C)CO)C(=O)Cc2cc(NC(=O)Nc3ccc(C(F)(F)F)cc3)ccc2O[C@H]1CN(C)CC1CCCCC1 ?
miR122 inh: 31

How did C[C@H](CO)N1C[C@H](C)[C@@H](CN(C)C(=O)CC2CC2)Oc2cc(C#CCC3CCCC3)ccc2S1(=O)=O do in these assays?
miR122 inh: inactive

Results for C[C@H](O)C#Cc1cnc2c(c1)C(=O)N([C@@H](C)CO)C[C@@H](C)[C@@H](CN(C)Cc1cncnc1)O2 ?
miR122 inh: inactive

What do the screens show for `C[C@H](CO)N1C[C@H](C)[C@@H](CN(C)C(=O)C2CCC2)Oc2cc(C#CC(C)(C)O)ccc2S1(=O)=O`?
miR122 inh: inactive

What do the screens show for `CCCNC(=O)NC[C@@H]1[C@@H](c2ccc(C3=CCCCC3)cc2)[C@H](CO)N1C(C)=O`?
miR122 inh: inactive

Results for CCNc1nc(N)nc(Oc2ccc(OCCOc3ccccc3)nn2)n1 ?
miR122 inh: inactive

What do the screens show for `C[C@H]1CN([C@@H](C)CO)C(=O)c2cc(C#CCc3ccccc3)cnc2O[C@H]1CN(C)C(=O)C1CCCCC1`?
miR122 inh: inactive

How did C[C@@H]1CN([C@H](C)CO)S(=O)(=O)c2ccc(C#C[C@@H](C)O)cc2O[C@@H]1CN(C)CC1CCOCC1 do in these assays?
miR122 inh: inactive

How did C[C@@H]1CN([C@@H](C)CO)S(=O)(=O)c2ccc(C#CC3CC3)cc2O[C@H]1CN(C)C(=O)C1CC1 do in these assays?
miR122 inh: inactive

Results for NC(=O)c1cn(-c2ccccc2)nc1-c1cc2ccccc2oc1=O ?
miR122 inh: 77

Results for COCC(=O)N(C)C[C@H]1Oc2cc(-c3cccc(F)c3)ccc2S(=O)(=O)N([C@@H](C)CO)C[C@@H]1C ?
miR122 inh: inactive

Results for C[C@@H]1CN([C@@H](C)CO)C(=O)c2cc(C#CC3CC3)cnc2O[C@@H]1CN(C)Cc1ccncc1 ?
miR122 inh: inactive

How did COc1ccc(/C=N/NC(=O)COc2ccccc2-c2ccccc2)cc1 do in these assays?
miR122 inh: inactive
